Screening results (PubChem BioAssay)
This is a sample that favours compounds with a hit; in the whole collection about 3% have one here.
Tau FP inhib: blocks human tau fibril formation measured by polarization | K18 P301L tau heparin fibrillization, Alexa594 FP, 6 h | P10636 | Potency, µM (titrated, usually from 57.7 µM), hits mostly inhibitors | AID 1468 | hit rate 0.39% among 280,000; note: nearly all actives have a fitted effect of over 55% in size
Target sequence (P10636 561-689 P618L limits assumed): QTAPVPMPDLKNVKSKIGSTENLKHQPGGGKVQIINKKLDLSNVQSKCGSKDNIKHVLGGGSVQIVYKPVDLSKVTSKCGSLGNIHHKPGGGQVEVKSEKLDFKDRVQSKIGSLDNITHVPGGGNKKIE
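Human K18 P301L fragment (15 uM unlabeled plus 0.24 uM Alexa 594-labeled) in 100 mM sodium acetate pH 7 with compound, aggregation induced by 20 uM heparin for 6 hr at 37 C. ThT (30 uM) added for 1 hr, then Alexa 594 FP read.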
Tau fluor counter: counter-screen for tau fibril formation inhibitors. tau K18 P301L Alexa594 fluorescence, heparin fibrillization. Potency, µM (top dose mostly 57.7 µM). hit rate 0.93% among 280,000. AID 1463; note: nearly all actives have a fitted effect of over 55% in size
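Human K18 P301L tau (15 uM unlabeled plus 0.24 uM Alexa 594-labeled, final) in 100 mM sodium acetate pH 7 was mixed with compound and 20 uM heparin and incubated 6 hr at 37 C.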
TR SRC2 fluor cs: Texas Red fluorescence interference in TRb-SRC2 counter-screen. TRb/SRC2 Texas Red total fluorescence interference. Potency, µM (doses to about 106 µM). hit rate 0.29% among 280,000. AID 1479; active = well fitted curve in either direction with a large enough effect; inconclusive = small, poorly fitted or top-dose-only effect
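Human TRb ligand-binding domain at 0.6 uM with 20 nM Texas Red SRC2 peptide in Tris buffer containing 1 uM T3 and 5% DMSO, incubated with compound 5 h at ambient temperature. Total fluorescence (555/632 nm) calculated as parallel + 2 × perpendicular.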
TRb SRC2 PPI: disrupts binding of human TR beta to SRC2; TRbeta-SRC2 peptide binding, fluorescence polarization; receptor liganded with 1 µM T3; P10828; Potency, µM (highest dose often 106 µM), actives largely listed as inhibitors; hit rate 0.065% among 280,000; note: nearly all actives have a fitted effect of over 50% in size
Target sequence (P10828 whole entry, looked up): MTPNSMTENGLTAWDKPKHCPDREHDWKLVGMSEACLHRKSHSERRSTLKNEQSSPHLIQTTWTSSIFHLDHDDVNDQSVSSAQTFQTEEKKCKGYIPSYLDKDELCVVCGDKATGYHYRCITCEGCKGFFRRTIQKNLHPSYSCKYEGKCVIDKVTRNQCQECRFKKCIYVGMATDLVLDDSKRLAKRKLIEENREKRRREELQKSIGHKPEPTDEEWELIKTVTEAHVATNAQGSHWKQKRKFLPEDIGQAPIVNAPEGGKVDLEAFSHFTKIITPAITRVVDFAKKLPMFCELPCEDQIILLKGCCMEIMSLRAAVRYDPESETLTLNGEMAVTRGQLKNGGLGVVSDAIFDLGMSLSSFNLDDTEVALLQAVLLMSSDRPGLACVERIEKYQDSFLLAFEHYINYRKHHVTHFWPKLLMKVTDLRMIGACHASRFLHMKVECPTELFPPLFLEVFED
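Read-out is fluorescence polarization (555 nm excitation, 632 nm emission) of a Texas Red SRC2 coactivator peptide; loss of signal reflects blocked binding to human TRb ligand-binding domain in the presence of 1 uM T3.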
Tau fibril ThT: blocks human tau fibril formation measured by thioflavin T; AID 1460; Potency, µM (titrated, usually from 57.4 µM), actives largely listed as inhibitors; P10636; recombinant tau K18 P301L (four-repeat tau fragment), heparin-induced fibrillization, ThT fluorescence; hit rate 2.1% among 270,000; note: nearly all actives have a fitted effect of over 55% in size
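Heparin-induced (20 uM) aggregation of recombinant human K18 P301L tau, 15 uM unlabeled with 0.24 uM labeled, pH 7 acetate buffer, 6 hr at 37 C with compound. Fibrils quantified by 30 uM ThT fluorescence after 1 hr ambient incubation.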
Hits are given with their value; . = inactive; ? = inconclusive; / = no result shown; ! = not active in a repeat; [ ] = dose if it differs, or a comment. Unless noted, calls come from the whole dose curve; as a rule, active = well fitted curve in the direction sought with a large enough effect; inconclusive = small, poorly fitted or top-dose-only effect, or another doubt; inactive = no such curve, though single readings can be large; an effect the other way counts as inactive or inconclusive.

SMILES | Tau FP inhib | Tau fluor counter | TR SRC2 fluor cs | TRb SRC2 PPI | Tau fibril ThT
COc1ccc(/C=C2/C(=O)N(Cc3ccco3)C(=O)N(C(C)C)C2=O)cc1 | ? | . | . | ? | 18µM
CCCCC(CC)CO[N+](=O)[O-] (stereo unspecified) | / | / | . | . | /
COC(=O)N(OC)c1ccccc1COc1ccn(-c2ccc(Cl)cc2)n1 | / | / | . | . | /
CCc1c(C(=O)OC)ncc2[nH]c3cc(OC)c(OC)cc3c12 | . | 16µM[quencher] | . | . | ?
NCCc1cc(O)c(O)cc1O | 25µM | 10µM[quencher] | . | 40µM! | 7.1µM
CSC(=O)c1c(C(F)F)nc(C(F)(F)F)c(C(=O)SC)c1CC(C)C | / | / | . | . | /
CN(C)c1ccc(/C=C/C=C/c2sc3ccccc3[n+]2C)cc1 | ? | ? | . | . | 6.3µM
CC1CCCCC1NC(=O)Nc1ccccc1 (stereo unspecified) | / | / | . | . | /
Oc1ccc(Cl)cc1Cc1ccccc1 | / | / | . | . | /
COc1c(C)cc(Br)cc1C(=O)Nc1ccc(-c2nc3ncccc3o2)cc1 | . | . | . | . | ?
Oc1ccc(/C=N/NP(=S)(c2ccccc2)c2ccccc2)cc1O | . | 14µM[quencher] | . | . | ?
CCOC(=O)c1ncc2[nH]c3ccc(OCc4ccccc4)cc3c2c1COC | . | 4µM[quencher] | . | . | ?
Oc1ccccc1O | ? | ? | . | . | ?
OC12ONC(c3ccccn3)C1N1CCC2CC1 (stereo unspecified) | ? | . | . | . | 13µM
CC1=NN(c2ccccc2)C(=O)C1=C(C)C | . | ? | . | . | 11µM
C(=N\NC1=NCCCCC1)/c1c[nH]c2ccccc12 | . | . | . | . | /
Cc1cc(C)n(-c2ccc(NN=C(C#N)C#N)cc2)n1 | . | ? | . | . | 5µM
CCOC(=O)C1CCN(/C=C2/C(=O)NC(=S)N(c3ccccc3F)C2=O)CC1 | . | . | . | . | .
COc1ccc(-c2ccccc2)cc1NNC(=O)OC(C)C | / | / | . | . | /
O=c1c2ccccc2nc(-c2cccs2)n1-c1ccccc1 | . | . | . | . | .
CCCN1CCc2cc(O)cc3c2C1Cc1ccc(O)c(O)c1-3 (stereo unspecified) | 35µM | 16µM[quencher] | . | . | 16µM
CC(=O)NC1N=C(C)N(c2ccccc2)C1=O (stereo unspecified) | ? | ? | . | 32µM | ?
O=[N+]([O-])c1ccc(-c2ccc(C=Nc3cccc4ccccc34)o2)cc1 | . | . | . | . | 16µM
CN(C)[C@@H]1C(=O)C(C(N)=O)=C(O)[C@@]2(O)C(=O)C3=C(O)c4c(O)cccc4[C@@](C)(O)[C@H]3[C@H](O)[C@@H]12 | 11µM | ? | 16µM![quencher] | ? | 6.3µM
COc1ccc2c3c([nH]c2c1)C(C)=NCC3 | . | ? | . | . | ?
SMILES | Tau FP inhib | Tau fluor counter | TR SRC2 fluor cs | TRb SRC2 PPI | Tau fibril ThT
O=C(CSc1ncnc2c1nnn2-c1ccc(F)cc1)NCC1CCCO1 (stereo unspecified) | . | . | . | . | ?
CCn1c(O)c(N=Nc2ccc(S(=O)(=O)N3CCOCC3)cc2)c(=O)n(CC)c1=S | . | . | . | . | 8.9µM
O=C1C=CC(=O)c2c(O)cccc21 | ? | 7.1µM[quencher] | 8.9µM[quencher] | ? | 11µM
O=C1CC(=O)N(c2ccc(Cl)cc2Cl)C(=O)N1 | . | . | . | . | ?
CCOC(=O)C1CCN(/C=C2/C(=O)NC(=O)N(c3ccc(OCC)cc3)C2=O)CC1 | ? | . | . | . | 14µM
O=C(NC(=O)c1c(F)cccc1F)Nc1cc(Cl)c(OC(F)(F)C(F)F)c(Cl)c1 | / | / | . | . | /
CC(C)C12CN3CC(C(C)C)(CN(C1)C3c1ccccn1)C2=O (stereo unspecified) | . | . | . | . | .
CC(=O)C(Sc1ncnc2c1nnn2-c1ccc(F)cc1)C(=O)N(C)C (stereo unspecified) | ? | . | . | . | 14µM
CC(C)[C@@]1(NC(=O)[C@@H]2C[C@@H]3c4cccc5[nH]cc(c45)C[C@H]3N(C)C2)O[C@@]2(O)C3CCCN3C(=O)[C@H](Cc3ccccc3)N2C1=O (stereo partly specified) | ? | 7.1µM[quencher] | ? | . | ?
N#CC(C#N)=Cc1cc(O)c(O)c(O)c1 | 22µM! | ? | . | . | 13µM!
CC(C)C(C(=O)OC(C#N)c1cccc(Oc2ccccc2)c1)c1ccc(Cl)cc1 (stereo unspecified) | / | / | . | . | /
CC(=NC#N)N(C)Cc1ccc(Cl)nc1 | / | / | . | . | /
O=[N+]([O-])c1cccc2ccccc12 | / | / | . | . | /
CC[n+]1c(-c2ccccc2)c2cc(N)ccc2c2ccc(N)cc21 | 11µM | ? | 45µM![fluorescent] | 35µM! | 4µM
ClC1=C(Cl)[C@@]2(Cl)[C@H]3C[C@@H](Cl)[C@H](Cl)[C@H]3[C@@]1(Cl)C2(Cl)Cl | / | / | . | . | /
Cc1cc(C)cc(N2C(=O)NC(=O)/C(=C\c3cccn3-c3ccccc3)C2=O)c1 | . | . | . | . | .
O=C1NC(=O)N(Cc2ccccc2)C(=O)/C1=C/C=C/c1ccco1 | ? | . | . | . | 10µM
CC(C)N1C(=O)/C(=C/C=C/c2ccco2)C(=O)N(Cc2ccco2)C1=O | ? | . | . | . | 28µM
CC/C(=N\OC/C=C/Cl)C1=C(O)CC(C2CCOCC2)CC1=O (stereo unspecified) | / | / | . | . | /
O=C1C(Cl)=C(Cl)C(=O)c2ccccc21 | / | / | . | . | /
CCC(C)N1C(=O)NC(=O)C2(Cc3c(ccc4ccccc34)N(C)C2)C1=O (stereo unspecified) | ? | ? | . | . | 16µM
CCCCn1c(NC(=O)c2ccco2)c(C(=O)OCC)c2nc3ccccc3nc21 | 16µM | . | . | ? | 13µM
CCOP(=O)(OCC)Oc1ccc([N+](=O)[O-])cc1 | / | / | . | . | /
Cc1cc(Br)ccc1N1C(=O)CC(=O)NC1=O | ? | . | . | . | 13µM
CCC(C)(NC(=O)c1cc(Cl)c(C)c(Cl)c1)C(=O)CCl (stereo unspecified) | / | / | . | . | /
SMILES | Tau FP inhib | Tau fluor counter | TR SRC2 fluor cs | TRb SRC2 PPI | Tau fibril ThT
COc1ccc(CN2C(=O)NC(=O)/C(=C\c3ccco3)C2=O)cc1 | ? | . | . | . | ?
O=C(O)c1nc(Cl)ccc1Cl | / | / | . | . | /
C=CCN1C(=O)NC(=O)/C(=C/c2cc3c4c(c2)CCCN4CCC3)C1=O | ? | . | . | . | 18µM
CCOP(=O)(NC(C)C)Oc1ccc(S(C)(=O)=O)c(C)c1 (stereo unspecified) | / | / | . | . | /
CC(C)[C@@]1(NC(=O)[C@@H]2C[C@@H]3c4cccc5[nH]cc(c45)C[C@H]3N(C)C2)O[C@@]2(O)[C@@H]3CCCN3C(=O)[C@H](Cc3ccccc3)N2C1=O | ? | 2.8µM[quencher] | . | . | ?
CC(C)[C@H](C(=O)O[C@H](C#N)c1cccc(Oc2ccccc2)c1)c1ccc(Cl)cc1 | / | / | . | . | /
